From the supplement of paper PMC6555819 come the findings set out here.

One assay has as its system PXR homodimer (NR concentration 270 nM). In words: PBM binding z-score (relative to random genomic background probes); higher = stronger binding; sequences stand for … in GC…GCGATTGACAGCGTAGAATGAAGG
A digest of the protocol:
(§1)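 Antibodies against each partner of ligand-free nuclear receptor dimers (one per run) detected binding on custom Agilent 4×180K protein-binding microarrays after 1 h incubation. The double-stranded probes had 34-nt variable regions carrying direct-repeat seeds, single-nucleotide variants, half-site ablations and random human genomic background sequences. Binding z-scores, from regression-normalized fluorescence, use the random background probes as reference.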
The sequence ACAGACAGGTGATGAAGGTAACTCCGGCTATCAT yielded a PBM binding z-score of -0.1.
On the same count and under the same terms, the value for GCGACTGGGGCAAAGCAGGTGACCATAAGGTTGG was -0.7; that for GCTATTAGTTGAAAGGGCAAACGAATGATTCTCG was 0.57; that for AGAATGAGGTTATTAAGATCAGGCAATTGCGGTC was 0.322.
In the case of ATCTCTAGGTAAAAGTTCCGTGAATCCCGAGGAT, the PBM binding z-score amounted to 0.269.
GCTTGCAGATCAAGGTTAAGAAAGACTAAGCTAA returned a PBM binding z-score of -0.42.
ACTAGCAGGCCAAGGGTCACTCCAGATTAGTCCG displayed a PBM binding z-score of 0.019.
On the same count and under the same terms, the value for ATCGGAAGGTCGAAGGTGAGTATACCCACCCGAA was 0.401.
On to CCGACTGGGGCAAAGGTTACCATCCTCAGTACGA, for which the PBM binding z-score was -0.625.
In turn, CCTACTGGGCAAAGGTCATTGATCAGTCAAAGCA showed a PBM binding z-score of 1.18.
ATCTCTAGGTAAAGATAGTACAGTGAATGCAAAT displayed a PBM binding z-score of 0.418.
In turn, CATACAGGGTCAGCTAGGCCAGAGCAGGGACGGC registered a PBM binding z-score of 0.078.
Still for that read-out and setting: in the case of ATCTATAGGTAAAAGTTCAGTGAATCCCGAGGAT it was 1.35; in that of ATCGAAAGGTCGAGGTGAGTCTAGAGAAAGGGAA, 0.144; in that of TCTCGTAGATCAATAGAGGTTAAGAAAGTGCGCT, 0.105.
Still for that read-out and setting: the value for GCGACTGGGGCAAAGCAGGTTTCCATAAGGTTGG was -0.449; that for ACATGTAGGTTATCGGGTCATTCAGTTTGCGCAT was 6.61; that for CCGAGTAGGTTACGGGGCATTCAGGCAACGGTGA was -0.35.
Sequence GTGCCAAGGTGAATAGGTCGTTGATGAGTAGGCG displayed a PBM binding z-score of 0.19.
For GATACAGGGCCAAGGCCAGAGTACGCGTATTGAT, the PBM binding z-score was -0.406.
In turn, CCTACTGGGCCATCAGGGCATTGATATCAACGTT came in with a PBM binding z-score of -0.548.
Regarding ATCTCTAGGTAACCAAGTTAAGTGAATGCCGAAC, the PBM binding z-score was found to be 0.739.
The same measure, in the same setting: in the case of ACTAGCAGGCCATGGGTCACTCAAGATTAGTCCG it was -0.43; in that of CGTCAAAGTTCAAGGTAACGAAACAGAAAGCAGC, 2.79; in that of TTACCAAGGTGAAGGTTGTTGATCCCTCTGTAGA, -0.348.
For TCTAGTTGGTCACGGAGGTCTCACACGACGGGTA, the PBM binding z-score was -0.307.
Take CGTCCAAGGTCAGCAGGTCAGTGAAAGCGACGTG: the PBM binding z-score came out at 0.523.
Still for that read-out and setting: the value for CCTGCTATGTCAATGGTCAGCTAAAGCAGCTCGC was -0.703.
The sequence CCGACTGGGGCAAAGGTTACCATTCTCAGTACGA had a PBM binding z-score of -0.502.
As to CGTCCAAGGTCAGCGAGGTCAGTGAATGCCGAGT, the PBM binding z-score is 11.6.
The same measure, in the same setting: the value for AGTCAAAGTTCACTAGCTAACGTAAGATTCAGCT was 1.99; that for TCAATTAGTTGAAGGGCAACCGACGAGTCCGTTT was 0.791.
Still for that read-out and setting: the value for TCTCGGAGGACACGAAAGGTTAGAGCTCGACATC was -0.519; that for TGAATGAGGTTATAAGATCAGGGAGCGTTGCAAA was -0.17.
TCTGCTAGGTCAACGAAGGTCAGCTAATCTGCTA showed a PBM binding z-score of 0.241.
The same measure, in the same setting: in the case of TCTTGTAGATCAACAGGAGGCTAAGAAAGATCGA it was -0.799; in that of CTCGAAAGGTCGGGTGAGGTGAGTATACGGATAA, 0.334.
Same read-out and setting: the value for TAGCATAGGTCATTCAGGGGCCAGTATAGAAAGC was 0.0442.
Sequence ATGCCAAGGTGATCGTGAGGTCGTTGATACTAAC yielded a PBM binding z-score of 1.03.
On the same count and under the same terms, in the case of GAATATAGGTAATACAAGGTGAAAGTCCGATTGT it was 0.722.

For the next assay, the system named is RARa:RXR (NR concentration 270 nM, RXRa partner concentration 90 nM). The assay is described as above. The method in brief:
as §1
Sequence ACAGACAGGTGATGAAGGTAACTCCGGCTATCAT showed a PBM binding z-score of 0.357.
GCGACTGGGGCAAAGCAGGTGACCATAAGGTTGG displayed a PBM binding z-score of 0.805.
Still for that read-out and setting: the value for GCTATTAGTTGAAAGGGCAAACGAATGATTCTCG was 1.52.
Still for that read-out and setting: the value for AGAATGAGGTTATTAAGATCAGGCAATTGCGGTC was 1.47.
For ATCTCTAGGTAAAAGTTCCGTGAATCCCGAGGAT, the PBM binding z-score worked out at 0.0824.
Turning to GCTTGCAGATCAAGGTTAAGAAAGACTAAGCTAA, the PBM binding z-score worked out at 0.588.
The same measure, in the same setting: in the case of ACTAGCAGGCCAAGGGTCACTCCAGATTAGTCCG it was 3.79; in that of ATCGGAAGGTCGAAGGTGAGTATACCCACCCGAA, 2.34.
Still for that read-out and setting: in the case of CCGACTGGGGCAAAGGTTACCATCCTCAGTACGA it was 4.05.
Same read-out and setting: the value for CCTACTGGGCAAAGGTCATTGATCAGTCAAAGCA was 6.18; that for ATCTCTAGGTAAAGATAGTACAGTGAATGCAAAT was 0.0539.
In turn, CATACAGGGTCAGCTAGGCCAGAGCAGGGACGGC had a PBM binding z-score of 2.84.
The same measure, in the same setting: in the case of ATCTATAGGTAAAAGTTCAGTGAATCCCGAGGAT it was 1.84; in that of ATCGAAAGGTCGAGGTGAGTCTAGAGAAAGGGAA, 3.67.
Regarding TCTCGTAGATCAATAGAGGTTAAGAAAGTGCGCT, the PBM binding z-score was found to be 1.6.
Still for that read-out and setting: in the case of GCGACTGGGGCAAAGCAGGTTTCCATAAGGTTGG it was -0.165; in that of ACATGTAGGTTATCGGGTCATTCAGTTTGCGCAT, 3.88; in that of CCGAGTAGGTTACGGGGCATTCAGGCAACGGTGA, 0.636.
Sequence GTGCCAAGGTGAATAGGTCGTTGATGAGTAGGCG returned a PBM binding z-score of 1.38.
On the same count and under the same terms, in the case of GATACAGGGCCAAGGCCAGAGTACGCGTATTGAT it was -0.762; in that of CCTACTGGGCCATCAGGGCATTGATATCAACGTT, -0.889.
On the same count and under the same terms, in the case of ATCTCTAGGTAACCAAGTTAAGTGAATGCCGAAC it was 0.368; in that of ACTAGCAGGCCATGGGTCACTCAAGATTAGTCCG, 1.56; in that of CGTCAAAGTTCAAGGTAACGAAACAGAAAGCAGC, 3.53.
The sequence TTACCAAGGTGAAGGTTGTTGATCCCTCTGTAGA returned a PBM binding z-score of 0.887.
The sequence TCTAGTTGGTCACGGAGGTCTCACACGACGGGTA had a PBM binding z-score of 0.619.
The same measure, in the same setting: the value for CGTCCAAGGTCAGCAGGTCAGTGAAAGCGACGTG was 4.76; that for CCTGCTATGTCAATGGTCAGCTAAAGCAGCTCGC was -0.142; that for CCGACTGGGGCAAAGGTTACCATTCTCAGTACGA was 3.87.
CGTCCAAGGTCAGCGAGGTCAGTGAATGCCGAGT yielded a PBM binding z-score of 5.42.
AGTCAAAGTTCACTAGCTAACGTAAGATTCAGCT: the PBM binding z-score was found to be 2.79.
On the same count and under the same terms, in the case of TCAATTAGTTGAAGGGCAACCGACGAGTCCGTTT it was 0.357; in that of TCTCGGAGGACACGAAAGGTTAGAGCTCGACATC, 1.52; in that of TGAATGAGGTTATAAGATCAGGGAGCGTTGCAAA, 0.968.
The same measure, in the same setting: in the case of TCTGCTAGGTCAACGAAGGTCAGCTAATCTGCTA it was 4.51.
TCTTGTAGATCAACAGGAGGCTAAGAAAGATCGA gave a PBM binding z-score of -0.313.
Same read-out and setting: the value for CTCGAAAGGTCGGGTGAGGTGAGTATACGGATAA was 3.01.
On the same count and under the same terms, in the case of TAGCATAGGTCATTCAGGGGCCAGTATAGAAAGC it was 5.79; in that of ATGCCAAGGTGATCGTGAGGTCGTTGATACTAAC, 2.28.
The same measure, in the same setting: in the case of GAATATAGGTAATACAAGGTGAAAGTCCGATTGT it was 1.33.
